The campaign covered roughly 5,500 compounds. About 2,000 (36%) were called active. Not shown: some 18% with an inconclusive outcome. Cut-off read from the data, not from the text of the source: active = normalized growth mostly below about 0.91 (no sharp cut-off); inconclusive = no clear call, values can overlap the other calls; inactive = mostly above about 0.92. The list shows a part of the results.
Assay: chemical genetic growth profiling, strain panel (AID 1159580);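 note: tested at 20 µM; growth read once vehicle control cultures reached saturation at 30 °C; 1 = growth at the plate median or of vehicle wells; lower values mean less growth of the strain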
Settings: S. cerevisiae deletion strains, growth OD

Measured: normalized growth

Oc1c(I)cc(Cl)c2cccnc12
active: locus YAL021C, strain ccr4, hits give low values 0.0783 | locus YAL026C, strain drs2, hits give low values 0.0852 | locus YAL030W, strain snc1, hits give low values 0.074 | locus YBL061C, strain skt5, hits give low values 0.0782 | locus YBR009C, strain hhf1, hits give low values 0.0791 | locus YBR023C, strain chs3, hits give low values 0.0818 | locus YBR171W, strain sec66, hits give low values 0.115 | locus YBR231C, strain swc5, hits give low values 0.0829 | locus YBR279W, strain paf1, hits give low values 0.0782 | locus YCL011C, strain gbp2, hits give low values 0.0716 | locus YCL016C, strain dcc1, hits give low values 0.0859 | locus YCL061C, strain MRC1, hits give low values 0.0889 | locus YCL069W, strain vba3, hits give low values 0.0861 | locus YCR088W, strain abp1, hits give low values 0.0839 | locus YDL005C, strain med2, hits give low values 0.0947 | locus YDL040C, strain nat1, hits give low values 0.0731 | locus YDR001C, strain nth1, hits give low values 0.0804 | locus YDR069C, strain doa4, hits give low values 0.0805 | locus YDR137W, strain rgp1, hits give low values 0.12 | locus YDR159W, strain sac3, hits give low values 0.115 | locus YDR195W, strain ref2 0.156 | locus YDR297W, strain sur2, hits give low values 0.074 | locus YDR334W, strain swr1, hits give low values 0.0896 | locus YDR335W, strain msn5, hits give low values 0.0873 | locus YDR392W, strain spt3, hits give low values 0.119 | locus YEL003W, strain gim4, hits give low values 0.0685 | locus YEL037C, strain rad23, hits give low values 0.0804 | locus YEL061C, strain CIN8 (second series), hits give low values 0.0788 | locus YER015W, strain faa2, hits give low values 0.0769 | locus YER016W, strain bim1, hits give low values 0.0802 | locus YER111C, strain swi4, hits give low values 0.103 | locus YER155C, strain BEM2 (second series), hits give low values 0.127 | locus YFR010W, strain ubp6, hits give low values 0.0904 | locus YGL167C, strain pmr1, hits give low values 0.0969 | locus YGL173C, strain kem1, hits give low values 0.088 | locus YGL227W, strain vid30, hits give low values 0.0887 | locus YGL240W, strain doc1, hits give low values 0.104 | locus YGL253W, strain hxk2, hits give low values 0.0777 | locus YHR013C, strain ard1, hits give low values 0.139 | locus YHR027C, strain rpn1, hits give low values 0.0784 | locus YHR030C, strain SLT2, hits give low values 0.148 | locus YHR079C, strain IRE1, hits give low values 0.134 | locus YHR142W, strain chs7, hits give low values 0.104 | locus YJL092W, strain hpr5, hits give low values 0.0829 | locus YJL095W, strain BCK1 (second series), hits give low values 0.0763 | locus YJL095W, strain BCK1, hits give low values 0.127 | locus YJL115W, strain asf1, hits give low values 0.101 | locus YJL129C, strain trk1, hits give low values 0.102 | locus YJL154C, strain vps35, hits give low values 0.0859 | locus YJL164C, strain tpk1, hits give low values 0.0769 | locus YJL166W, strain qcr8, hits give low values 0.0785 | locus YJR066W, strain TOR1, hits give low values 0.00414 | locus YKL160W, strain elf1, hits give low values 0.0922 | locus YKR026C, strain gcn3, hits give low values 0.0898 | locus YKR091W, strain srl3, hits give low values 0.0766 | locus YLL001W, strain dnm1, hits give low values 0.0857 | locus YLL026W, hits give low values 0.0726 | locus YLL041C, strain sdh2, hits give low values 0.0731 | locus YLR027C, strain aat2, hits give low values 0.071 | locus YLR113W, strain HOG1, hits give low values 0.163 | locus YLR221C, strain rsa3, hits give low values 0.0761 | locus YLR258W, strain gsy2, hits give low values 0.0743 | locus YLR262C, strain YPT6 (second series), hits give low values 0.0974 | locus YLR320W, strain mms22, hits give low values 0.0998 | locus YLR342W, strain FKS1, hits give low values 0.0803 | locus YLR357W, strain rsc2, hits give low values 0.172 | locus YLR370C, strain arc18, hits give low values 0.0859 | locus YLR384C, strain iki3, hits give low values 0.0798 | locus YML120C, strain ndi1, hits give low values 0.0749 | locus YMR058W, strain fet3, hits give low values 0.0885 | locus YMR125W, strain sto1, hits give low values 0.106 | locus YMR129W, hits give low values 0.0728 | locus YMR205C, strain PFK2, hits give low values 0.11 | locus YMR231W, strain pep5, hits give low values 0.0867 | locus YNL071W, strain lat1, hits give low values 0.0765 | locus YNL183C, strain NPR1, hits give low values 0.00429 | locus YNL209W, strain ssb2, hits give low values 0.076 | locus YNL248C, strain rpa49, hits give low values 0.104 | locus YNL322C, strain KRE1 (second series), hits give low values 0.0819 | locus YNR049C, strain mso1, hits give low values 0.0835 | locus YOR001W, strain rrp6, hits give low values 0.0849 | locus YOR070C, strain gyp1, hits give low values 0.106 | locus YOR080W, strain dia2, hits give low values 0.0874 | locus YOR083W, strain WHI5, hits give low values 0.0797 | locus YOR106W, strain vam3, hits give low values 0.0829 | locus YOR231W, strain MKK1, hits give low values 0.122 | locus YOR265W, strain rbl2, hits give low values 0.072 | locus YOR270C, strain vph1, hits give low values 0.139 | locus YOR290C, strain snf2, hits give low values 0.0977 | locus YPL051W, strain arl3, hits give low values 0.0807 | locus YPL078C, strain atp4, hits give low values 0.0919 | locus YPL106C, strain sse1, hits give low values 0.139 | locus YPL240C, strain hsp82, hits give low values 0.0779 | locus YPL256C, strain CLN2, hits give low values 0.143
